# Over roughly 3,600 compounds, “viability index relative to DMSO control” has its median near 0.81; the lowest 2% begin near 0.13. The sample holds the lowest values, similar compounds and a random draw of the others, so the mix is not that of the screen.
# System: Plasmodium falciparum NF54 stage V gametocytes
# Test: viability index relative to DMSO control (fraction); higher = less gametocyte killing
# Details: 1.25 µM, incubation time: 72 h
# 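Also: Saponin-lysis sexual stage assay in serum-free medium: MitoTracker Red CMXRos staining plus saponin, high-content imaging, particle count per well divided by plate mean of DMSO wells.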
row,SMILES,viability index
1,COc1cncc(-c2cncc(-c3ccc(Oc4ccccc4)cc3)n2)c1,0.899
2,Cc1cc(N2CCC(C)CC2)nc(-n2nc(C)cc2C)n1,0
3,Cc1ccc(-c2nc3cc(NC(=O)c4ccc(Cl)cc4Cl)ccc3o2)cc1,1.32
4,Cc1ccc(-c2nc3cc(NC(=O)c4ccc([N+](=O)[O-])o4)ccc3o2)cc1Br,0.0755
5,Cc1nc2c(C)cccc2c(O)c1CC=C(Cl)Cl,0.759
6,CC[n+]1c(SC)ccc2cc(OC)ccc21,0.681
7,CCc1ccc2c(c1)C1(NN=C(c3ccc(C)cc3)S1)C(=O)N2 (stereo not given),0.127
8,O=[N+]([O-])c1ccc(N2CCCN(C(=S)Nc3ccc(F)cc3Br)CC2)nc1,0.261
9,COc1cccc(CNC(=O)Cn2ncc3c(=O)oc4ccc(C)cc4c32)c1,0.843
10,COc1cnc(-c2ccccn2)nc1N1CCCC1,0.0429
11,CN(C)CCCNc1cc(-c2ccccc2)nc2ccccc12,0.913
12,CC12C(=O)N(c3cccc(C(=O)O)c3)C(=O)C1C1c3ccccc3C2c2ccccc21 (stereo not given),1.15
13,CC(C)=CCCC(C)=CCCC(C)NCCN1CCNCC1 (stereo not given),0.135
14,CC1CCN(C(=O)C(C)N(c2ccccc2)S(C)(=O)=O)CC1 (stereo not given),0.917
15,COc1ccc(NC(=O)c2cnn(-c3ccccc3)c2NC(=O)c2ccco2)cc1,0.846
16,CCOC(=O)C1CCN(C(=O)c2c(C)oc3c2C(=O)c2ccccc2C3=O)CC1,0.0992
17,C=CCCC(=O)N1CCC(C(=O)Nc2ccc(-c3nc4ccccc4o3)cc2)CC1,0.846
18,CCCCCOC(=O)C1=C(C)NC2=C(C(=O)CC(C)(C)C2)C1c1ccncc1 (stereo not given),0.891
19,COc1ccc(-c2nc(NC(=O)CS(=O)(=O)c3ccccc3)sc2C)cc1,1.02
20,CC1CC(N(C(=O)c2ccc(Cl)cc2Cl)c2ccccc2)c2ccccc2N1C(=O)c1ccc(Cl)cc1 (stereo not given),0.723
21,COc1cccc2c1OCC(CN1CCC(C(=O)Nc3ccc(-n4cccn4)cc3)CC1)=C2,1.03
22,CCOc1ccc2nc3cc(NCc4ccco4)ccc3c(N)c2c1,0.775
23,O=C(CN1CCN(C(=O)c2ccco2)CC1)Nc1cc(C(F)(F)F)ccc1Cl,1.11
24,CCC(=O)N(C1=C(NC)C(=O)c2ccccc2C1=O)C(C)C,0.601
25,CC(=O)N(Cc1ccc(F)cc1)C1=C(NCCc2ccccc2)C(=O)c2ccccc2C1=O,0.0184
26,O=C(Nc1ccc2oc(-c3ccc(I)cc3)nc2c1)c1ccc([N+](=O)[O-])o1,0.0302
27,O=C1CC(c2cccc([N+](=O)[O-])c2)c2cc3c(cc2N1)OCO3 (stereo not given),0.839
28,CCN(CC)S(=O)(=O)c1ccc2[nH]cc(C(=O)NCCCN3CCN(c4ccc(OC)cc4)CC3)c(=O)c2c1,1.14

row,SMILES,viability index
1,CC(C)CN1C(=O)c2ccccc2C(C(=O)Nc2cccc(Cl)c2)C1c1cccs1 (stereo not given),0.209
2,CCC(=O)NCc1nnc(SCc2cccc(C(F)(F)F)c2)n1-c1cccc(OC)c1,0.865
3,CCN(CC)c1ccc(C=C(C#N)c2nc3ccccc3[nH]2)o1,0.609
4,Cc1oc2c(c1C(=O)N1CCN(C)CC1)C(=O)c1ccccc1C2=O,0.43
5,O=S(=O)(NCCNc1ncnc2scc(-c3ccccc3)c12)c1ccc(Cl)c(Cl)c1,0.554
6,CC(C)c1nc(N2CCN(C(=O)Nc3ccccc3)CC2)c(C#N)c2c1COC(C)(C)C2,0.0954
7,CC(C)(C)c1ccc(Cn2nnc3c(O)nc(C4CCN(C(=O)c5ccccc5)CC4)nc32)cc1,0.736
8,CCC(CC)=NNC(=O)C(=O)NC1CCCCC1,1.13
9,CC(=O)N(C1=C(N2CCCCC2)C(=O)c2ccccc2C1=O)c1cccc(F)c1,0.833
10,Cc1cc(C)nc(Nc2nc(C)c3cc(C)c(C)cc3n2)n1,0.196
11,C[n+]1ccccc1C=Cc1cc(Br)ccc1O,0.819
12,COc1ccc(Cl)cc1NC(=O)C1c2ccccc2C(=O)N(CC(C)C)C1c1cccs1 (stereo not given),0.426
13,O=C(Nc1ccc2nc3n(c(=O)c2c1)CCCCC3)C(=O)N1CCN(c2cccc(Cl)c2)CC1,0.432
14,O=C(Nc1ccc2oc(-c3cccc4ccccc34)nc2c1)c1ccc([N+](=O)[O-])o1,0.0679
15,CC(=O)N(C1=C(N2CCCCC2)C(=O)c2ccccc2C1=O)c1ccc(F)c(F)c1,0.837
16,O=C(NCc1ccccc1)C(c1ccc(F)cc1)N(Cc1ccco1)C(=O)c1cnccn1 (stereo not given),0.72
17,Brc1ccc2[nH]c3nc4ccccc4nc3c2c1,0.699
18,COc1cc(OC)c(NC(=O)C2c3ccccc3C(=O)N(C)C2c2cccs2)cc1Cl (stereo not given),0.546
19,O=C(C1CCN(c2nnnn2-c2ccccc2)CC1)N1CCc2ccccc2C1,0.826
20,c1ccc(CNc2nc(-c3ccccn3)nnc2-c2ccccc2)cc1,0.374
21,O=c1c(=O)n(Cc2cccc(C(F)(F)F)c2)ccn1CCc1ccccc1,0.751
22,O=C1OC(c2ccccc2)=NC1=C(Cl)Cl,1.1
23,CN(C)CCNc1cc(-c2ccccc2)nc2ccccc12,0.909
24,Cc1ccc(C=Cc2ccc3ccccc3[n+]2C)cc1,0.754
25,O=C(Nc1ccc(O)cc1)c1cccc(S(=O)(=O)N2CCCCC2)c1,1.03
26,O=C(CCCCCN1C(=O)c2cccc3cccc(c23)C1=O)NO,0.853
27,O=[N+]([O-])c1ccc(N2CCCN(C(=S)Nc3ccccc3)CC2)nc1,0.0788

# Source: the supplement of paper PMC4723716
